Test in all cases: NCI-60 one-dose screen, 48 h (100 = growth as untreated, 0 = no growth, -100 = all killed)
Experiment [1] concerns NCI-H23 lung.
Experiment [2] relates to NCI-H226 lung.
The test system of experiment [3] is NCI-H322M lung. As to conditions: 10 µM unless noted.
In experiment [4] the test system is HOP-62 NSCLC.
In experiment [5] the test system is NCI-H460 lung.
The test system of experiment [6] is HOP-92 NSCLC.
Experiment [7] concerns NCI-H522 lung.
For experiment [8], the system named is A549/ATCC NSCLC.
Experiment [9] deals with 786-0 renal.
Experiment [10] concerns COLO 205 colon.

Several values for one entry are separate records, joined by “and”; a condition that tells them apart may be missing. Equal values may be shown once. About 83,000 compounds went through this panel and 20% of them were active in at least one assay; those are over-represented in the sample as a whole.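 Cell lines were cultured in 96-well plates, exposed to a single compound concentration, and assessed for percent growth 48 hours later.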 Activity calls are given as the source filed them. Rule for the calls: active = growth percent below 10; inactive = the rest.

Turning to `Fc1ccccc1-c1cnn2cc(-c3ccccc3)cnc12`, the growth was 95.5% (inactive) in experiment [1] (10 µM unless noted); 94.3% (inactive) in experiment [2] (10 µM unless noted); 95.5% (inactive) in experiment [3]; 103% (inactive) in experiment [4] (10 µM unless noted); 98.2% (inactive) in experiment [5] (10 µM unless noted); 100% (inactive) in experiment [6] (10 µM unless noted). Further, the growth in experiment [7] (10 µM unless noted) was 97.7% (inactive); in experiment [8] (10 µM unless noted), 94.2% (inactive); in [9] (10 µM unless noted), 97.2% (inactive); in experiment [10] (10 µM unless noted) it was 118% (inactive).
With `O=[N+]([O-])c1ccc(S(=O)Cc2ccccc2)c([N+](=O)[O-])c1` (configuration not stated), the growth in experiment [1] (10 µM unless noted) is 71.8% (inactive) and 82.7% (inactive); in experiment [2] (10 µM unless noted), 24.9% (inactive); in experiment [3], 99.5% (inactive); in experiment [4] (10 µM unless noted), 109% (inactive) and 47.2% (inactive); in experiment [5] (10 µM unless noted), 99.8% (inactive) and 103% (inactive); in experiment [6] (10 µM unless noted), 56.6% (inactive) and 7.51% (active). The growth in [7] (10 µM unless noted) is -98.3% (active) and -79% (active); in [8] (10 µM unless noted) it was 83.2% (inactive) and 40.6% (inactive); in experiment [9] (10 µM unless noted), 84.2% (inactive) and 51.2% (inactive); in [10] (10 µM unless noted) it was -98.2% (active) and -92.3% (active).
Take `CC(=O)/C=C/c1ccc(N(C)Cc2ccc(C(C)(C)C)cc2)cc1`: the growth in experiment [1] (10 µM) was 75.5% (inactive); in [1] (100 µM), -10.1% (active); in experiment [2] (10 µM), 85.1% (inactive); in [2] (100 µM), -82.3% (active); in experiment [3] it was -64.5% [100 µM] (active); in [4] (10 µM) it was 97.6% (inactive). Besides, the growth in [4] (100 µM) is -34.8% (active); in experiment [5] (10 µM), 96.9% (inactive); in [5] (100 µM) it was -63.7% (active); in [6] (10 µM), 77.3% (inactive); in experiment [6] (100 µM), -92.6% (active); in [7] (10 µM), 77.1% (inactive). The growth is -76.4% (active) in [7] (100 µM); 89.6% (inactive) in [8] (10 µM); -48.6% (active) in experiment [8] (100 µM); 97.3% (inactive) in experiment [9] (10 µM); -75% (active) in experiment [9] (100 µM); 113% (inactive) in experiment [10] (10 µM). The growth in experiment [10] (100 µM) was -72% (active).
As for `N#Cc1cc(-c2ccnc(Nc3ccc(NC(=O)CCl)cc3)n2)ccc1N1CCCC1`, the growth in [1] (10 µM unless noted) was -31.3% (active); in [2] (10 µM unless noted), -12.4% (active); in experiment [3] it was 53.4% (inactive); in experiment [4] (10 µM unless noted), -4.87% (active); in experiment [5] (10 µM unless noted), -35.9% (active); in [6] (10 µM unless noted), 28.4% (inactive). For the same molecule, the growth is -41.3% (active) in experiment [7] (10 µM unless noted), -26.7% (active) in experiment [8] (10 µM unless noted), -14.6% (active) in [9] (10 µM unless noted) and -59.6% (active) in [10] (10 µM unless noted).
As to `COc1ccc2c(c1)c(-c1nc(-c3c[nH]c4c(Cl)nccc34)cs1)cn2C`, the growth in experiment [1] (10 µM unless noted) is 73.9% (inactive); in experiment [2] (10 µM unless noted), 37.2% (inactive); in experiment [3], 91.3% (inactive); in experiment [4] (10 µM unless noted), 92.6% (inactive); in experiment [5] (10 µM unless noted) it was 31.1% (inactive); in experiment [6] (10 µM unless noted), 76.1% (inactive). Further, the growth in experiment [7] (10 µM unless noted) is 86.6% (inactive); in [8] (10 µM unless noted), 84.7% (inactive); in [9] (10 µM unless noted), 124% (inactive); in experiment [10] (10 µM unless noted), 93.9% (inactive).
In the case of `CC/C(=C(/c1ccc(O)cc1)c1ccc(OCCN2CCCCCC2)cc1)c1ccc(Cl)cc1`, the growth is 80.4% (inactive) in experiment [1] (10 µM unless noted); 89.2% (inactive) in [2] (10 µM unless noted); 84.1% (inactive) in [3]; 98.8% (inactive) in experiment [4] (10 µM unless noted); 46% (inactive) in experiment [5] (10 µM unless noted); 69.5% (inactive) in experiment [6] (10 µM unless noted). The growth is 90.2% (inactive) in experiment [7] (10 µM unless noted), 70.6% (inactive) in [8] (10 µM unless noted), 18.4% (inactive) in [9] (10 µM unless noted) and 4.48% (active) in experiment [10] (10 µM unless noted).
`COc1ccc(C(=O)/C=C/c2ccc(OCc3cccc(C(F)(F)F)c3)c(OC)c2)cc1OC`: the growth is 69.9% (inactive) in [1] (10 µM); 11.1% (inactive) in experiment [1] (100 µM); 81.4% (inactive) in experiment [2] (10 µM); -12.8% (active) in experiment [2] (100 µM); 11.7% [100 µM] (inactive) in [3]; 111% (inactive) in experiment [4] (10 µM). Further, the growth in experiment [4] (100 µM) is 5.03% (active); in experiment [5] (10 µM), 78.9% (inactive); in [5] (100 µM) it was 6.09% (active); in experiment [6] (10 µM), 79.4% (inactive); in experiment [6] (100 µM) it was -17.4% (active); in experiment [7] (10 µM), 53.8% (inactive). The growth in experiment [7] (100 µM) is -18.5% (active); in experiment [8] (10 µM), 73.1% (inactive); in experiment [8] (100 µM) it was 14.9% (inactive); in experiment [9] (10 µM) it was 122% (inactive); in experiment [9] (100 µM), -3.87% (active); in experiment [10] (10 µM), 103% (inactive). For the same molecule, the growth in experiment [10] (100 µM) was 23.2% (inactive).
Turning to `Nc1ncnc2c1C(c1ccc([N+](=O)[O-])cc1)c1sc3c(F)cccc3c1O2` (configuration not stated), the growth was 86.8% (inactive) in experiment [1] (10 µM unless noted); 62.9% (inactive) in experiment [2] (10 µM unless noted); 93.6% (inactive) in [3]; 116% (inactive) in experiment [4] (10 µM unless noted); 89.4% (inactive) in experiment [5] (10 µM unless noted); 107% (inactive) in [6] (10 µM unless noted). Besides, the growth in experiment [7] (10 µM unless noted) is 84.3% (inactive); in experiment [8] (10 µM unless noted), 99.9% (inactive); in [9] (10 µM unless noted), 103% (inactive); in experiment [10] (10 µM unless noted), 109% (inactive).
Consider `CCCCCCCCCCCCCCCCCCn1cc(COc2ccc(C=O)cc2)nn1`, for which the growth was 90.4% (inactive) in [1] (10 µM unless noted); 102% (inactive) in experiment [2] (10 µM unless noted); 108% (inactive) in [3]; 104% (inactive) in experiment [4] (10 µM unless noted); 102% (inactive) in experiment [5] (10 µM unless noted); 135% (inactive) in experiment [6] (10 µM unless noted). The growth was 89% (inactive) in experiment [7] (10 µM unless noted), 91.2% (inactive) in experiment [8] (10 µM unless noted), 94.9% (inactive) in experiment [9] (10 µM unless noted) and 113% (inactive) in [10] (10 µM unless noted).
In the case of `CC(=O)/C=C/c1ccc(N(CCO)Cc2ccc(C(C)(C)C)cc2)cc1`, the growth in experiment [1] (10 µM) was 75.5% (inactive); in [1] (100 µM), -70.7% (active); in experiment [2] (10 µM), 72.9% (inactive); in [2] (100 µM), -78.1% (active); in experiment [3], -98.7% [100 µM] (active); in experiment [4] (10 µM), 78.6% (inactive). Also, the growth in [4] (100 µM) was -92.7% (active); in experiment [5] (10 µM), 74.4% (inactive); in experiment [5] (100 µM), -86% (active); in [6] (10 µM), 54.7% (inactive); in [6] (100 µM), -94.5% (active); in experiment [7] (10 µM), 70.1% (inactive). Besides, the growth in experiment [7] (100 µM) was -71% (active); in experiment [8] (10 µM), 66.3% (inactive); in experiment [8] (100 µM), -99.3% (active); in experiment [9] (10 µM), 87.5% (inactive); in [9] (100 µM) it was -93.4% (active); in experiment [10] (10 µM), 90.1% (inactive). The growth in [10] (100 µM) is -76.6% (active).

The values above are taken from PubChem BioAssay (NCI).
